# From PubChem BioAssay
# HCV inh: qHTS Assay for Inhibitors of Hepatitis C Virus (HCV). Potency, µM (doses to about 41.8 µM), most hits filed as inhibitors. AID 651820, 2012. Huh7.5.1 HCVcc-Cre infection, luciferase reporter, 44 h. 3.4% of 340,000 active
#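 Cells (1,000/well) were plated 4 h before compound, then infected with HCVcc-Cre virus (~0.5 moi). After 44 h further culture, infection was read as luciferase luminescence following a 15 min substrate incubation at room temperature.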
# RE007 growth inh: qHTS Assay for Inhibitors of the HIV-1 protein Vpr; Potency, µM (highest dose often 92.2 µM), actives largely listed as inhibitors; 0.21% of 360,000 active; AID 651644, 2012; S. pombe RE007 Vpr strain, BacTiter-Glo ATP luminescence, 24 h; active means well fitted falling curve with a large enough effect; inconclusive means small, poorly fitted or top-dose-only effect; inactive means no such curve, though single readings can be large or run the other way; further: nearly all actives have a fitted effect of over 50% in size
#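 Fission yeast strain RE007, carrying one chromosomally integrated HIV-1 vpr copy, was seeded at OD 0.01 in PMG+AL medium with 23 nL pinned compound. After 24 h at 30 °C and 99% humidity, viability was read by BacTiter-Glo luminescence.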
# LASV entry inh: qHTS for Inhibitors of binding or entry into cells for Lassa Virus; 1.2% of 300,000 active; Lassa virus pseudotype entry inhibition, cell reporter; Potency, µM (titrated, usually from 37.9 µM), most hits filed as inhibitors; calls by dose curve; tested in HEK293 cells; further: nearly all actives have a fitted effect of over 50% in size
# Marburg entry inh: qHTS for inhibitors of binding or entry into cells for Marburg Virus; Marburg virus pseudotyped entry inhibition, cell reporter; Potency, µM (series often up to 37.8 µM), usual class: inhibitors; 1.8% of 300,000 active; calls by dose curve; tested in HEK293 cells
# Sm TGR block: qHTS Assay for the Inhibitors of Schistosoma Mansoni Peroxiredoxins; Schistosoma mansoni thioredoxin glutathione reductase (TGR), Q962Y6; purified TGR, DTNB reduction, TNB absorbance 405 nm; Potency, µM (titrated, usually from 114 µM), hits mostly inhibitors; 3% of 360,000 active; further: nearly all actives have a fitted effect of over 60% in size
#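 Kinetic colorimetric format: TGR-catalysed, NADPH-driven DTNB reduction monitored via TNB absorbance. Enzyme dispensed at 20 nM; compound exposure 15 min at room temperature before reaction start.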
# FMDV antiviral: High Throughput Screening for Foot and Mouth Disease Virus Antivirals | FMDV antiviral cell-based qHTS | AID 1159524, 2015 | Potency, µM (highest dose often 57.9 µM), most hits filed as inhibitors | 1.2% of 410,000 active; calls by dose curve; tested in HEK293T cells; further: read-out not given here; nearly all actives have a fitted effect of over 45% in size
# Hits are given with their value; – = inactive; ? = inconclusive; · = not tested or not shown; [ ] = another dose, or the depositor's remark. This is a sample that favours compounds with a hit; in the whole collection about 7.2% have one here. Unless noted, the call rests on the fitted dose curve; in most records, active means well fitted curve in the direction sought with a large enough effect; inconclusive means small, poorly fitted or top-dose-only effect, or another doubt; inactive means no such curve, though single readings can be large; an effect the other way counts as inactive or inconclusive.
SMILES,HCV inh,RE007 growth inh,LASV entry inh,Marburg entry inh,Sm TGR block,FMDV antiviral
CC(=O)c1ccc(OCC(=O)c2cc(C)n(-c3ccc4c(c3)OCO4)c2C)cc1,13µM,–,?,?,–,?
Cc1ccc(C(=O)N2CCC(C(=O)c3c(C)cc(C)cc3C)CC2)cc1,11.2µM,–,·,·,–,?
CC(C)(C)OC(=O)NCCCC1=CC2=CC(=O)C(C)(OC(=O)c3cccs3)C(=O)C2=CO1 (configuration not stated),·,·,·,–,·,·
COc1cc(C(=O)Nc2ccc(NC(=O)C3CCCCC3)nc2)cc(OC)c1OC,?,–,·,–,–,–
Cc1ccc(C)c(CN2CCC(CNC(=O)Nc3ccc(Br)cc3F)CC2)c1,?,–,?,4.5µM,–,?
COc1ccc(-c2ccc3c(N)c(C(=O)Nc4ccc(C)cc4C)sc3n2)cc1OC,·,·,–,?,–,–
CCOc1ccc(CCNC(=O)c2ccc(Cl)c(S(=O)(=O)N3CCOCC3)c2)cc1OCC,?,–,–,?,–,?
CC12CC(NC(=O)N1c1cccc(C(=O)NCc3ccc4c(c3)OCO4)c1)c1cc(Cl)ccc1O2 (configuration not stated),25µM,–,?,?,–,?
Cc1ccc2oc(C(=O)Nc3ccc(S(=O)(=O)N(C)c4ccccc4)cc3)cc(=O)c2c1,·,·,–,–,–,–
CCOc1ccc(CCNC(=O)c2cccc(S(=O)(=O)N3CCCCC3)c2)cc1OCC,?,–,–,?,–,28µM
CCNc1ncc2ncc(=O)n(C3CC3)c2n1,·,·,·,·,·,–
O=C(COc1ccc2ccccc2c1Br)N1CCCCC1,–,?,·,·,–,–
c1ccc(-c2cc(-c3nc(-c4ccccn4)no3)c3ccccc3n2)cc1,–,–,?,–,·,?
CC(C)Oc1ccc(CNC(=O)c2cnc3sc(N4CCCCCC4)nn3c2=O)cc1,·,·,–,·,–,–
Cn1c(Br)nc2c1c(=O)n(CC(O)COc1ccccc1)c(=O)n2C (configuration not stated),–,–,–,?,50.1µM,–
COc1ccc(CN(C)C(=O)CCc2ccc(S(=O)(=O)N3CCCCCC3)cc2)c(OC)c1,?,–,·,·,–,–
c1ccc(-n2ncc3c(NC[C@@H]4CCCO4)ncnc32)cc1,·,·,·,–,·,·
CCc1cc2c3c(c1)C1(C(=O)N3C(C)(C)CC2C)C(C#N)=C(N)N2C(=C1C#N)Nc1ccccc12 (configuration not stated),?,–,12.6µM,?,–,?
CCC(=O)c1ccc(OCC(O)CN(CCc2ccccc2)Cc2ccccc2)cc1 (configuration not stated),?,–,16.4µM,?,–,·
Cc1ccc(-n2nc3c(N4CCC(C(=O)NCc5ccccc5C)CC4)nnc(C)c3c2C)cc1,6.3µM,–,·,·,–,–
COc1ccc2nc3cc(Cl)ccc3c(Nc3ccc(O)c(CN4CCN(C)CC4)c3)c2c1,?,–,?,4.47µM,·,–
O=C(NC1CCCC1)c1ccc(CSc2nc3ccncc3n2Cc2cccc(F)c2)cc1,·,·,–,–,–,–
CCOc1ccccc1Nc1cc(-c2ccccc2)nc(C)n1,·,·,–,–,–,–
COc1ccc(C(=O)c2no[n+]([O-])c2C(=O)c2ccc(OC)cc2)cc1,?,?,?,–,0.35µM,40µM
Cc1ccc(CNc2nc(CN3CCCCC3c3cccnc3)nc3ccccc23)o1 (configuration not stated),·,·,·,·,·,–
SMILES,HCV inh,RE007 growth inh,LASV entry inh,Marburg entry inh,Sm TGR block,FMDV antiviral
Cc1ccc(CS(=O)Cc2ccc(C(=O)NC3CCCC(C)C3C)o2)cc1 (configuration not stated),–,–,·,·,35µM,–
CCN(CC)CCN(C(=O)c1ccc(N2C(=O)CCC2=O)cc1)c1nc2cc3c(cc2s1)OCCO3,–,–,·,–,44.7µM,–
Cc1nc2ccn(Cc3cccnc3)c(=O)c2cc1C(=O)Nc1ccc(OC(F)(F)F)cc1,·,·,–,·,–,–
Cc1nn(S(=O)(=O)c2cccs2)c(C)c1Sc1ccc([N+](=O)[O-])cc1,10µM,–,?,–,–,14.1µM
COc1ccc(OCc2nc(N)nc(Nc3ccccc3OC)n2)cc1,14µM,–,?,?,?,–
COc1ccc(CNc2nc(NCc3ccc(OC)cc3)n(C(=O)c3ccncc3)n2)cc1,–,–,·,·,–,–
N#Cc1ccc2c(c1)C[C@]1(c3ccsc3)Oc3c(c(=O)oc4ccc(F)cc34)[C@@H]2O1,·,·,?,–,·,·
N#CCCn1cc(C(=O)Nc2ccc(C(=O)O)cc2)c(-c2cccc(Br)c2)n1,–,–,–,–,100µM,–
CNc1nc(SCC(=O)Nc2ccc(Cl)c(Cl)c2)nc(N2CCOCC2)n1,?,–,·,·,–,–
Cc1ccc(S(=O)(=O)NCc2ccncc2)cc1C,2.2µM,–,?,?,–,–
CCCc1ccc(C(=O)NC(=O)c2ccccc2O)cc1,?,–,10µM,8.9µM,–,?
COc1cc(/C=N/NC(N)=O)c(Br)cc1OCC(=O)Nc1ccccc1C,–,–,?,11µM,–,–
Cc1nc(-c2ccccc2)cc(N2CCCC2)n1,8.9µM,–,–,–,–,–
COC(=O)c1ccc(SCC(=O)NCc2ccccc2)c([N+](=O)[O-])c1,14.1µM,–,–,–,–,–
CCOC(=O)c1sc(NC(=O)CN2CCCC2)c(C(=O)OCC)c1C,–,–,–,–,–,–
CCOc1ccc(CNC(=O)C2CCN(c3nnc(C)c4c(C)n(-c5ccc(C)cc5)nc34)CC2)cc1,13µM,–,·,·,–,?
COCC=CC1=CC2=CC(=O)C(C)(OC(=O)c3cnc4ccccc4n3)C(=O)C2=CN1Cc1ccc(OC)cc1 (configuration not stated),·,·,·,–,·,·
COC(=O)c1ccc(C(=O)NCC2Cc3cccc(-c4ccc(C(=O)OC)cn4)c3O2)cc1 (configuration not stated),·,·,·,·,·,–
O=C(NCCOCCn1c(=O)oc2ccccc21)Nc1ccc(F)cc1,·,·,–,–,–,–
COc1ccc(Nc2nc(-c3ccc(OC)cc3)cs2)cc1,–,–,·,·,–,–
Clc1ccc(-c2nnc(NC3=NCCCCC3)o2)cc1,?,–,?,1.64µM,–,–
COCCNc1c2c(nc3c(-c4ccccc4)c(C)nn13)CCCC2,?,–,–,?,–,?
